Experimental data: PubChem BioAssay AID720519 (National Center for Advancing Translational Sciences (NCATS), 2013)
Records with an inconclusive call do not appear. The call rests on the fitted dose curve; in most records, active means well fitted activation curve with a large enough effect; inconclusive means small, poorly fitted or top-dose-only effect; inactive means flat fitted curve, though single readings scatter.

Test: qHTS for Inhibitors of Cell Surface uPA Generation: Confirmatory Assay for Cherry-picked Compounds; further: 0% is about no effect
Details: cell surface uPA activity generation, qHTS confirmation; series mostly up to 115 µM; inhibition: at the top concentration
Procedure, shortened: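 RAW 264.7 cells at 4000/well, incubated overnight, then treated with compounds. After 24 h at 37 C, viability was read by ATPlite luminescence. An increase in signal indicates blocked uPA-dependent LF entry.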

inhibition, inactive:
Cc1nc2nc(C)c(NS(=O)(=O)c3ccc(Cl)cc3)c(=O)n2[nH]1 -2.34%, CCOc1ccccc1CN1CCCC(CNS(=O)(=O)c2ccc(OC)cc2)C1 (stereo not drawn) -2.48%, COc1cc(CNCc2ccc3c(c2)OCO3)c([N+](=O)[O-])cc1OC -0.654%, COc1cc(C2/C(=C(\O)c3ccc4c(c3)CC(C)O4)C(=O)C(=O)N2CC2CCCO2)cc(OC)c1OC (stereo not drawn) -1.4%, CN(C)C(=O)NC(NC(=S)Nc1ccccc1)C(Cl)(Cl)Cl (stereo not drawn) -2.04%, O=C1c2ccccc2[C@@H]2C[C@H](NC34CC5CC(CC(C5)C3)C4)[C@@H](O)CCN12 -0.982%, Cc1cc(C)n(CCCNC(=O)c2ccc(C)o2)n1 -2.18%, O=C(NCC1CCCO1)c1c(O)c2cccc3c2n(c1=O)CCC3 (stereo not drawn) -3.48%, COc1ccc(C2=NOC(CNC(N)=S)C2)cc1 (stereo not drawn) -3.56%, CC1Cc2nc(SCC(=O)N3CCCC3)n(C)c(=O)c2S1 (stereo not drawn) -3.28%, O=C(c1cc2cc([N+](=O)[O-])ccc2s1)N1CCOCC1 -2.48%, CC(C)(C)OC(=O)C[C@@H]1C/C=C\C[C@@H](CC(=O)N(CCO)Cc2ccccc2)C(=O)N[C@H](Cc2c[nH]c3ccccc23)COC1=O -3.72%, COC(=O)/C(C#N)=C\c1c(OC)[nH]c2ccccc12 -0.852%, CCc1c(C)sc(NC(=S)N2CC(C)OC(C)C2)c1C(=O)OC (stereo not drawn) -1.09%, O=C(NCc1ccccn1)C1CCN(C(=O)c2cc3sccc3n2Cc2ccc(F)cc2)CC1 -2.71%, O=C(O)C(Nc1nc(C(F)(F)F)nc2ccccc12)c1ccccc1 (stereo not drawn) 0.904%, Cc1ccccc1-c1nnc(SCC(=O)NCC2CCCO2)o1 (stereo not drawn) 0.306%, C=CCN1C=C2C(=O)C(C)(OC(=O)c3cnc4ccccc4n3)C(=O)C=C2C=C1/C=C/COC (stereo not drawn) -0.841%, Cn1c(=O)c2c(ncn2CCO)n(C)c1=O -1.74%, O=C(NNC(=O)c1cccc(-n2cccc2)c1)c1ccc(F)cc1 -1.92%, CC[C@]1(C(=O)OC)[C@H]2C(=O)N(C)C(=O)[C@H]2[C@H]2CN(C)C(=NC3CCCCC3)N21 0.58%, CC1(C)CC(=O)C=C(c2ccc3ccccc3c2)C1 -0.951%, Cc1ccc(S(=O)(=O)N2CCC(C(=O)OC(C)C(=O)NC3CCCCC3C)CC2)cc1 (stereo not drawn) -0.0734%, Cc1cc(C)c(S(=O)(=O)N2CCCOC2CNC(=O)C(=O)NCc2cccs2)c(C)c1 (stereo not drawn) -0.442%, Cc1ccc2sc(NNC(=O)c3ccc4c(c3)OCCO4)nc2c1C -3.56%, O=C(CN1CCOC1=O)N1CCCC(Nc2ccc(F)c(F)c2)C1 (stereo not drawn) -0.931%, NS(=O)(=O)c1ccc(CCNC(=O)c2ccc(Cl)s2)cc1 0.106%, COc1ccc(C(c2sc3nc(C)nn3c2O)N2CCC(C(N)=O)CC2)cc1OC (stereo not drawn) -3.21%, N#CCCN(C(=O)COC(=O)c1ccc2c(c1)NC(=O)CS2)c1ccc2c(c1)OCCO2 -2.38%, C=CCn1c(=O)c(C(=O)NCCc2ccc(Cl)cc2)c(O)c2cc(OC)c(OC)cc21 -0.658%, Fc1cccc(Cl)c1CSc1ccc(-c2cccnc2)nn1 -2.62%, CCOC(=O)c1cc(-c2ccccc2C)n(CC2CC(c3ccc(OC)cc3)=NO2)n1 (stereo not drawn) -3.81%, CC(CCc1ccccc1)NC(=O)c1ccc(NC(=O)c2cccc(Br)c2)cc1 (stereo not drawn) -0.796%, CCn1c2ccccc2c2n[nH]c(=S)nc21 -1.42%, Cc1ccc(NC(=S)N2CCN(Cc3ccc4c(c3)OCO4)CC2)c(C)c1 -3.55%, NC(=O)CC[C@H](NC(=O)c1ccc(F)cc1)C(=O)OCC(=O)Nc1c(F)c(F)c(F)c(F)c1F 0.0436%, C[C@@H]1O[C@@H](O[C@@H]2C(=O)c3c(O)cc(O)cc3O[C@H]2c2ccc(O)c(O)c2)[C@H](O)[C@H](O)[C@H]1O -1.98%, Cc1cccc(CNc2ccc(C(CC(N)=O)NC(=O)c3cccc(Br)c3)cc2[N+](=O)[O-])c1 (stereo not drawn) -0.0467%
